For some assays here: Potency and affinity values are given separately.
How the values were obtained:
Parameters in all cases: scale not given: direction of the effect not stated beside the values
[1] = target: Protein translocase subunit SecA (Escherichia coli (strain K12)) (UniProt P10408); assay: Assay to Identify E. coli SecA ATPase Inhibitors; assay type: functional; details: 30 µM
[2] = target: T1, Ubiquitin-activating enzyme e1, putative (Leishmania donovani (strain BPK282A1)) (UniProt E9BSI1); assay: Leishmania donovani Ubiquitin Activating Enzyme (LdE1); assay type: functional; details: 30 µM
T1 sequence (whole entry): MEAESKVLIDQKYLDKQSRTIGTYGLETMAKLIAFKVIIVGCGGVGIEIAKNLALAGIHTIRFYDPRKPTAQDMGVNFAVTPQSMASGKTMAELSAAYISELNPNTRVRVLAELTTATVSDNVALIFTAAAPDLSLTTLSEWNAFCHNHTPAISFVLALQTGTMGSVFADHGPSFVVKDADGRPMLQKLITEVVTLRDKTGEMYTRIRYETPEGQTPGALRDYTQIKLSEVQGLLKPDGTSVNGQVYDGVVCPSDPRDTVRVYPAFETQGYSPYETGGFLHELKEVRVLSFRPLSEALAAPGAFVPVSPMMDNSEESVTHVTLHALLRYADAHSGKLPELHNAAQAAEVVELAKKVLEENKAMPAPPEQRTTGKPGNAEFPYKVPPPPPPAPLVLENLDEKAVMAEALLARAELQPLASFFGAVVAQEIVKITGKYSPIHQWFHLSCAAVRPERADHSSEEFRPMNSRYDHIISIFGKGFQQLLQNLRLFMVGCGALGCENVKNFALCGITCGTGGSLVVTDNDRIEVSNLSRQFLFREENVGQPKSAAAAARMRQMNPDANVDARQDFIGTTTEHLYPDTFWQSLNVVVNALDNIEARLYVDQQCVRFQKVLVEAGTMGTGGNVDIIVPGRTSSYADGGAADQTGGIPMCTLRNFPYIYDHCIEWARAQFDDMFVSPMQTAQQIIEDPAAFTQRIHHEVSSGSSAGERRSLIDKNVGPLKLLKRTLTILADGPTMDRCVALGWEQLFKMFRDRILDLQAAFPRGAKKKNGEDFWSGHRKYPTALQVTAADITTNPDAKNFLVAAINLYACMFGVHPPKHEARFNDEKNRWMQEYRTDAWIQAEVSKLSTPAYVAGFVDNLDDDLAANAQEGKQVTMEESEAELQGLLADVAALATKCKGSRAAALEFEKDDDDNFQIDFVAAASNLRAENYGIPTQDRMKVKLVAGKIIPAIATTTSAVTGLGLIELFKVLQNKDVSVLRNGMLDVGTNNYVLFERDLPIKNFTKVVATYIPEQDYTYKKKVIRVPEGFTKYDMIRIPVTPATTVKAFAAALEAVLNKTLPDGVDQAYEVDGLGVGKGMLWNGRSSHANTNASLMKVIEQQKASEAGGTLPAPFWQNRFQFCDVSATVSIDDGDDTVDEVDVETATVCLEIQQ

[3] = target: Sialic acid-binding Ig-like lectin 9 (Homo sapiens) (UniProt Q9Y336); assay: Hs-Siglec9 ALPHAscreen SOP 20170721; details: 10 µM
[4] = test system: Trypanosoma cruzi; assay: Trypanosoma cruzi phosphomannomutase and mannose-1-phosphate guanylyltransferase assay; assay type: functional; details: 10 µM
[5] = target: T2, Arginase-2, mitochondrial (Homo sapiens) (UniProt P78540); assay: in vitro enzyme assay to detect the production of urea directly proportional to the activity of Arginase II; assay type: functional; details: 33.3 µM; also: in the data most compounds retested in dose-response had high values
T2 sequence (whole entry): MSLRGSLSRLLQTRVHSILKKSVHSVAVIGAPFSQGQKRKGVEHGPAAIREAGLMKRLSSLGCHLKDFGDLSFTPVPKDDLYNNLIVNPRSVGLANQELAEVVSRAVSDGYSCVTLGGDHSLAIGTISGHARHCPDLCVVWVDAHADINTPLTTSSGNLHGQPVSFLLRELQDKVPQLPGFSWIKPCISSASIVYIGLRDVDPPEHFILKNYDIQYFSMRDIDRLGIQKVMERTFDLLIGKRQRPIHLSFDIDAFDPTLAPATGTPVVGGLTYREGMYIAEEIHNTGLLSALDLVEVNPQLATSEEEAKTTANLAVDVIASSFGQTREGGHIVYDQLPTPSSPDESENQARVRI

[6] = target: T3, Proteasome subunit beta (Trypanosoma cruzi) (UniProt O96673); assay: Trypanosoma cruzi proteasome chymotrypsin-like activity (TcProtChymo) assay.; also: in the data most compounds retested in dose-response had high values; assay type: functional; details: 9.37 µM
T3 sequence (whole entry): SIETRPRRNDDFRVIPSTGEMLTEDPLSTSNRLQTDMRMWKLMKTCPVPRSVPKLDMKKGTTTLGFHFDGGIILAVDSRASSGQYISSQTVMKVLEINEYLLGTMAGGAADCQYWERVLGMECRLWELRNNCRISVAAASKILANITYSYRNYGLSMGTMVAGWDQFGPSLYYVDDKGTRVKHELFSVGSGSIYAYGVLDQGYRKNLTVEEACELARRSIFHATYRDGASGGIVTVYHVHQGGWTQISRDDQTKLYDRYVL

[7] = organism: Homo sapiens; assay: To identify inhibition of the IFN signalling (Jak-Stat) pathway via expression of an eGFP reporter gene under the control of an IFN-stimulated response element (ISRE) containing MxA promoter.; assay type: functional; details: 30 µM
[8] = target: T4, Tyrosyl-tRNA synthetase, putative (Trypanosoma cruzi (strain CL Brener)) (UniProt Q4DSP6); assay: Trypanosoma cruzi tyrosyl tRNA synthetase (TcYRS) _High Tyrosine SOP; assay type: functional; details: 30 µM; also: in the data most compounds retested in dose-response had high values
T4 sequence (whole entry): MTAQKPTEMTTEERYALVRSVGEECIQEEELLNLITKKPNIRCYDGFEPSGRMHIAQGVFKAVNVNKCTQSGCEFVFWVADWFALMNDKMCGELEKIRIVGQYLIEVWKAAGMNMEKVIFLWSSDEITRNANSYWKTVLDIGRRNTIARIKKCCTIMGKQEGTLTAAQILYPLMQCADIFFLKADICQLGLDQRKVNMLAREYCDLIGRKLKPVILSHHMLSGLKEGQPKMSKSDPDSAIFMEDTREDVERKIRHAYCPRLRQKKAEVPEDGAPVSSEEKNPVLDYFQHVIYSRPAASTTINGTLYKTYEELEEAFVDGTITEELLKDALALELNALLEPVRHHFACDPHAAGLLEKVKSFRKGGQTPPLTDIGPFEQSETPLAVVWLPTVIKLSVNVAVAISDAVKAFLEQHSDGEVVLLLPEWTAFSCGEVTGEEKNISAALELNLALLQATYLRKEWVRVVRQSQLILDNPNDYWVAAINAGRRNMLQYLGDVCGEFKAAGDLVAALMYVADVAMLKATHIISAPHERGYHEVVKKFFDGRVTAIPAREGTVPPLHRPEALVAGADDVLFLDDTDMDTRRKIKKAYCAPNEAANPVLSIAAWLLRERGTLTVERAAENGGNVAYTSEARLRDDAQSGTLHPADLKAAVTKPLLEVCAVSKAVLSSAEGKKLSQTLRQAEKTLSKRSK

[9] = target: T4, Tyrosyl-tRNA synthetase, putative (Trypanosoma cruzi (strain CL Brener)); assay: Trypanosoma cruzi tyrosyl tRNA synthetase (TcYRS) SOP; assay type: functional; details: 30 µM
[10] = target: Chromo domain-containing protein 1 (Saccharomyces cerevisiae (strain ATCC 204508 / S288c) (Baker's yeast)) (UniProt P32657); assay: ScCHD-1 Enzyme Inhibition Assay; assay type: functional; details: 30 µM; also: in the data most compounds retested in dose-response had high values
Chromo domain-containing protein 1 (Saccharomyces cerevisiae (strain ATCC 204508 / S288c) (Baker's yeast)), sequence (P32657 whole entry, the tested form may be a part): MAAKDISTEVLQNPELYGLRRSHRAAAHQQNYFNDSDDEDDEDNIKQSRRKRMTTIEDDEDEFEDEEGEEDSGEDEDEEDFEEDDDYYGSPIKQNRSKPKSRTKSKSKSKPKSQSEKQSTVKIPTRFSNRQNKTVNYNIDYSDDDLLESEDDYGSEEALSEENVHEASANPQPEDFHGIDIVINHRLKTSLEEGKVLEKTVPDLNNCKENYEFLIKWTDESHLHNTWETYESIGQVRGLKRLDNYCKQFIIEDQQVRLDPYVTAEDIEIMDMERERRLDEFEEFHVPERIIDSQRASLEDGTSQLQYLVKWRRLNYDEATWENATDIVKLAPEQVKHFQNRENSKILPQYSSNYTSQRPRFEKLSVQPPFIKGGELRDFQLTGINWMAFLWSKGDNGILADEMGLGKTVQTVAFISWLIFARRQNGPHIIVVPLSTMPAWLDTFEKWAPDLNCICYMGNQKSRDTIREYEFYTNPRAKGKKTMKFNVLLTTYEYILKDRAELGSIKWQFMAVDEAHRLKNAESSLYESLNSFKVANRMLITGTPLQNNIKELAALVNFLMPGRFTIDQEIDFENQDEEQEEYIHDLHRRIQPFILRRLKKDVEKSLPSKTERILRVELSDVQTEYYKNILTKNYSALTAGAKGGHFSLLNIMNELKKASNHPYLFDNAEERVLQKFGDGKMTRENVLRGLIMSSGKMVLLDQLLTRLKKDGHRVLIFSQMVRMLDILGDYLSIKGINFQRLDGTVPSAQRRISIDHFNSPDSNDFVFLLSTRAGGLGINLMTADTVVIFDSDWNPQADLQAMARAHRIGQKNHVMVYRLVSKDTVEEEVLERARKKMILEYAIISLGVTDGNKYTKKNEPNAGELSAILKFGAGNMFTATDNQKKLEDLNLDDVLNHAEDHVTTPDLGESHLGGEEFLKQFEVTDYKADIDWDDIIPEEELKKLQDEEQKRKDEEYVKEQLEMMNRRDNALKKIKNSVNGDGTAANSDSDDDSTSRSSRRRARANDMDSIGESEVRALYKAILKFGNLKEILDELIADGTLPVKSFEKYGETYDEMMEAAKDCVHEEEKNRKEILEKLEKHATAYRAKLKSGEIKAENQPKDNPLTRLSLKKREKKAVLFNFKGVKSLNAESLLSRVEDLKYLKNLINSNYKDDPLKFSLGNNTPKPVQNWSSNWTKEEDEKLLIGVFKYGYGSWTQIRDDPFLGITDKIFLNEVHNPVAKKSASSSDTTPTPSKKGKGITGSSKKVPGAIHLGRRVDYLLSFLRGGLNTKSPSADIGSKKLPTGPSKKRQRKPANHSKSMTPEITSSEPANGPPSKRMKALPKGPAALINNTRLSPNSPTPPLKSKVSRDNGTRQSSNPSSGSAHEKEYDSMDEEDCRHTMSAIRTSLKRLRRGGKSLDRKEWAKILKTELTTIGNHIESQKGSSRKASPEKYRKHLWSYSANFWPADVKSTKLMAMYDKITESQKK

Protein translocase subunit SecA (Escherichia coli (strain K12)), sequence (P10408 whole entry): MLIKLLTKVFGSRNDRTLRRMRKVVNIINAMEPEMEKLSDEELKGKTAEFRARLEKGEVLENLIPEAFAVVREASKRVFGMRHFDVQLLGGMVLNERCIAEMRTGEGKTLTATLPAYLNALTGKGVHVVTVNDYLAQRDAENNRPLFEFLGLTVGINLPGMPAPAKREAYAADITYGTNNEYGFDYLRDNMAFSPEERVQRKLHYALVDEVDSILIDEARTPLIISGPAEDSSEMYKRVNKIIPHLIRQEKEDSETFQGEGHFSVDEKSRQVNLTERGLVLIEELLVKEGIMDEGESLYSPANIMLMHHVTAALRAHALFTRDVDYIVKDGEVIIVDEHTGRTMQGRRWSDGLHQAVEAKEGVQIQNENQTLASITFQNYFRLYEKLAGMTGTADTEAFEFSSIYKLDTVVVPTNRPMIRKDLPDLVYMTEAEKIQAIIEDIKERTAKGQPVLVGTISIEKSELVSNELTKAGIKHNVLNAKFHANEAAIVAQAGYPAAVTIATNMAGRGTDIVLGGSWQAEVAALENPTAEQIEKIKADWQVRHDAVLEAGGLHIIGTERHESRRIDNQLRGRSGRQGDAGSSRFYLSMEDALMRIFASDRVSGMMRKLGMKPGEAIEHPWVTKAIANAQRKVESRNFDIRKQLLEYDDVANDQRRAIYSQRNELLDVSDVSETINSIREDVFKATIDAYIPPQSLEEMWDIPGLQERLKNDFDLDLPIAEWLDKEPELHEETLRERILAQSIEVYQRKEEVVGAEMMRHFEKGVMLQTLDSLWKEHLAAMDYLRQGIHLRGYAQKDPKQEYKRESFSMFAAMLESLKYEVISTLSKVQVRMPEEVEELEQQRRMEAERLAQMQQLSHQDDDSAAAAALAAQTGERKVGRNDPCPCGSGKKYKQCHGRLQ
Sialic acid-binding Ig-like lectin 9 (Homo sapiens), sequence (Q9Y336 whole entry): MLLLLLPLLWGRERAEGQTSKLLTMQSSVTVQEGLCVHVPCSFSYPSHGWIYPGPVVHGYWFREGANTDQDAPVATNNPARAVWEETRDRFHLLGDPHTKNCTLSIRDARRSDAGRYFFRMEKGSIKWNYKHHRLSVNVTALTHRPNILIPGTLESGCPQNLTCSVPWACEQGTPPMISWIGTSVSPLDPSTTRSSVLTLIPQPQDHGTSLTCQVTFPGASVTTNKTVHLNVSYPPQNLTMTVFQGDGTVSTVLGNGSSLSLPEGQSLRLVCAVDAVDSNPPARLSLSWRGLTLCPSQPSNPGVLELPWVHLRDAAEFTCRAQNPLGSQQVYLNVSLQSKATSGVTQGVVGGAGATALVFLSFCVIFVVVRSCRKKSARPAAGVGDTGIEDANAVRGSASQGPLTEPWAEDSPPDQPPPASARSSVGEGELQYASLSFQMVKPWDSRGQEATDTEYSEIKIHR

## CC1COCCN1C(=O)c1cccc(OCc2cscn2)c1 (stereo not given)
[1]
  Percent Effect: -2.94%
[2]
  Percent Effect: 10.3%
[3]
  Percent Effect: -10.6%
[4]
  Percent Effect: 7.98%
[5]
  Percent Effect: -4.1%
[6]
  Percent Effect: 9.3%
[7]
  Percent Effect: -21.1%
[8]
  Percent Effect: 5.26%
[9]
  Percent Effect: 20.5%
[10]
  Percent Effect: -2.42%

## COCCc1noc(CN2CCCC2Cn2cc(C)cn2)n1 (stereo not given)
[1]
  Percent Effect: -1.35%
[2]
  Percent Effect: 8%
[3]
  Percent Effect: 1.3%
[4]
  Percent Effect: 3.21%
[5]
  Percent Effect: -7.98%
[6]
  Percent Effect: 3.31%
[7]
  Percent Effect: -1.19%
[8]
  Percent Effect: 0.526%
[9]
  Percent Effect: 7.69%
[10]
  Percent Effect: -7.63%

## O=C(NCCc1ccccc1)C1CCCN(c2ccc3nncn3n2)C1 (stereo not given)
[1]
  Percent Effect: -3.44%
[2]
  Percent Effect: 2.7%
[3]
  Percent Effect: -1.4%
[4]
  Percent Effect: -8.05%
[5]
  Percent Effect: 1.75%
[6]
  Percent Effect: 17.6%
[7]
  Percent Effect: -5.46%
[8]
  Percent Effect: 5.85%
[9]
  Percent Effect: 7.32%
[10]
  Percent Effect: -3.81%

## Cc1csc2ncc(-c3ccnc(N4CCN(C)CC4)n3)c(=O)n12
[1]
  Percent Effect: -1.31%
[2]
  Percent Effect: 0%
[3]
  Percent Effect: -2.78%
[4]
  Percent Effect: -3.21%
[5]
  Percent Effect: -0.444%
[6]
  Percent Effect: -0.933%
[7]
  Percent Effect: 0.181%
[8]
  Percent Effect: -3.68%
[9]
  Percent Effect: -10.3%
[10]
  Percent Effect: -10.1%

## Cc1ccccc1N1CC2(CCN(S(=O)(=O)C3CC3)C2)CC1=O (stereo not given)
[1]
  Percent Effect: 0.787%
[2]
  Percent Effect: 16.9%
[3]
  Percent Effect: -5.74%
[4]
  Percent Effect: -5.07%
[5]
  Percent Effect: 4.57%
[6]
  Percent Effect: 17.4%
[7]
  Percent Effect: 11.8%
[8]
  Percent Effect: 3.87%
[9]
  Percent Effect: 10%
[10]
  Percent Effect: -8.76%

## c1ccc(OCc2ccncc2)c(CNC2CCc3ncnn3C2)c1 (stereo not given)
[1]
  Percent Effect: 1.01%
[2]
  Percent Effect: 17.9%
[3]
  Percent Effect: -16.6%
[4]
  Percent Effect: -0.845%
[5]
  Percent Effect: 10.7%
[6]
  Percent Effect: 11.5%
[7]
  Percent Effect: 20%
[8]
  Percent Effect: 7.18%
[9]
  Percent Effect: 18.1%
[10]
  Percent Effect: -0.669%

## CC(=O)N1CCC2(CC1)C(=O)N(CC1CC1)c1ccccc12
[1]
  Percent Effect: -5.06%
[2]
  Percent Effect: 9.09%
[3]
  Percent Effect: -0.719%
[4]
  Percent Effect: -3.56%
[5]
  Percent Effect: 5.48%
[6]
  Percent Effect: 10.6%
[7]
  Percent Effect: 6.99%
[8]
  Percent Effect: 3.87%
[9]
  Percent Effect: 7.5%
[10]
  Percent Effect: -7.42%

## O=C1C(NCc2nnc3n2CCCC3)CCN1CC(F)(F)F (stereo not given)
[1]
  Percent Effect: -2.08%
[2]
  Percent Effect: 2.56%
[3]
  Percent Effect: -21.5%
[4]
  Percent Effect: 8.73%
[5]
  Percent Effect: -2.05%
[6]
  Percent Effect: 1.79%
[7]
  Percent Effect: 4.98%
[8]
  Percent Effect: 1.44%
[9]
  Percent Effect: 8.43%
[10]
  Percent Effect: -0.359%

## CN(C)Cc1ccc(C2CCCCN2C(=O)c2cccc(CO)n2)cc1 (stereo not given)
[1]
  Percent Effect: -5.85%
[2]
  Percent Effect: 13.5%
[3]
  Percent Effect: 26.3%
[4]
  Percent Effect: 9.8%
[5]
  Percent Effect: 23.4%
[6]
  Percent Effect: 9.25%
[7]
  Percent Effect: 8.84%
[8]
  Percent Effect: 6.92%
[9]
  Percent Effect: 14.6%
[10]
  Percent Effect: 80.3%

## COCCN1C(=O)CCC12CCN(C(=O)NC(C)C)CC2
[1]
  Percent Effect: -5.46%
[2]
  Percent Effect: 3.9%
[3]
  Percent Effect: -2.04%
[4]
  Percent Effect: -0.938%
[5]
  Percent Effect: -0.457%
[6]
  Percent Effect: -2.66%
[7]
  Percent Effect: 19.9%
[8]
  Percent Effect: 1.93%
[9]
  Percent Effect: -10%
[10]
  Percent Effect: -3.15%

## Cc1nccn1-c1cccc(C2CCCN2S(=O)(=O)N(C)C)n1 (stereo not given)
[1]
  Percent Effect: -4.04%
[2]
  Percent Effect: 14.7%
[3]
  Percent Effect: 13.1%
[4]
  Percent Effect: 1.77%
[5]
  Percent Effect: -0.443%
[6]
  Percent Effect: 8.05%
[7]
  Percent Effect: 21%
[8]
  Percent Effect: 5.29%
[9]
  Percent Effect: 15%
[10]
  Percent Effect: -24.5%

Reference: ChEMBL document CHEMBL3988442, “University of Dundee, Small-Polar-MMV Screening Library” (2021)
